GPR151 ag – activators of human GPR151, primary screen, cell-based, PathHunter beta-arrestin, luminescence | PathHunter beta-arrestin GPR151 cells | activation, % at 11.2 µM | 650,000 compounds, 1% hits; in the data active = activation above about 4.9%;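 also: 0% = median of compound wells and 100% = cells with positive control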
FBW7 activator – FBW7 E3 ligase activators, primary screen, biochemical, AlphaScreen, human; 650,000 compounds, 0.13% hits; AlphaScreen FBW7–phospho-cyclin E peptide binding, activator screen; normalized activity (activation), % at 26.1 µM; F-box/WD repeat-containing protein 7 (Homo sapiens), Q969H0; in the data active = normalized activity above about 1.9%;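 also: purified mutant Fbw7 with reduced substrate affinity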
Target sequence (Q969H0 whole entry, looked up): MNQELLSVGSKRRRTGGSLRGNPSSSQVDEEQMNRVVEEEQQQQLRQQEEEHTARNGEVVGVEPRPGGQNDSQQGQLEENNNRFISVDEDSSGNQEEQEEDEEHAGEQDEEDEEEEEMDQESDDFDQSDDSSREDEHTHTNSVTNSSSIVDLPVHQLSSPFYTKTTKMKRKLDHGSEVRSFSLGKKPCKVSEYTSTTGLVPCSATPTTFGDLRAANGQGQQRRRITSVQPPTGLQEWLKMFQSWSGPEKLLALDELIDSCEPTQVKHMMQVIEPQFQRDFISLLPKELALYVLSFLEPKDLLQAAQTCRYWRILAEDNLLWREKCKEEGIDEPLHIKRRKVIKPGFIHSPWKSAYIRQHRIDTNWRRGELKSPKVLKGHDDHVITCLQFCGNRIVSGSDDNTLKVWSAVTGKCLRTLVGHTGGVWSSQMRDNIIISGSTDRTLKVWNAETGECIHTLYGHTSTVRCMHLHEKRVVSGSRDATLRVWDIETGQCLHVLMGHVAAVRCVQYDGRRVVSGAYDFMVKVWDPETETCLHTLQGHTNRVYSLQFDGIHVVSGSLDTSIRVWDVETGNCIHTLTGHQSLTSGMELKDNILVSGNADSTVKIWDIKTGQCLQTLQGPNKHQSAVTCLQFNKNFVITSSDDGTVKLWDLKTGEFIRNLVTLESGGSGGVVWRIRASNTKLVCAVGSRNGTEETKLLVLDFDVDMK
TEAD-YAP inh – TEAD-YAP interaction inhibition, primary screen, TEAD-YAP interaction inhibitor project, luminescence, HEK-TIYL cells. inhibition, % at 9.12 µM. 640,000 compounds, 1.4% hits. TEAD-Gal4/YAP UAS-luciferase luminescence. AID 1259422, 2018; in the data active = inhibition above about 32%;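 also: 0% = median of test compound wells and 100% = reference inhibitor wells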
MITF primary – MITF inhibitors, primary screen, biochemical, AlphaScreen, human | 650,000 compounds, 0.91% hits | inhibition, % at 2.6 µM | AID 1259374, 2018 | AlphaScreen MITF homodimerization, bead proximity signal | Microphthalmia-associated transcription factor (Homo sapiens), O75030; in the data active = inhibition above about 50%;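 also: 0% = vehicle wells with protein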
MITF confirm – MITF inhibitors, retest of hits, confirmation, biochemical, AlphaScreen, triplicate | AlphaScreen MITF homodimerization, biotin/His-MITF beads | inhibition, % at 2.6 µM | 4,700 compounds, 16% hits | AID 1259372, 2018 | shares compounds with MITF primary;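 active = inhibition above a cutoff derived from the DMSO control wells, cut at about 28% in these data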;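 also: 0% = MITF dimer wells with DMSO only; inhibitors lower the bead chemiluminescence by keeping MITF from dimerizing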
AlphaScreen DR – AlphaScreen optical interference compounds, dose response, counter-screen, biochemical, HTS | 480 compounds, 6% hits | AlphaScreen optical interference counterscreen, cell-free | IC50, µM | shares compounds with MITF primary; call rule not given here
AlphaScreen intf2 – AlphaScreen optical interference compounds, counter-screen for MITF inhibitor project, biochemical, triplicate. shares compounds with MITF primary. LysRS AlphaScreen counterscreen, signal interference. inhibition, % at 2.6 µM. 4,700 compounds, 7.6% hits. AID 1259376, 2018;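 active = inhibition above a cutoff derived from the DMSO control wells, cut at about 30% in these data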
Starred values were filed as active, the others as inactive; / = no result given. Rows were chosen to be rich in hits. Some 3.4% of all compounds tested hit in one or more screens of this group.

SMILES | GPR151 ag | FBW7 activator | TEAD-YAP inh | MITF primary | MITF confirm | AlphaScreen intf2 | others
Cc1cnc(Nc2ccc(N3CCOCC3)cc2)nc1NCCN1CCOCC1 | 1 | 0 | 0 | 1 | / | /
O=C(c1ccncc1)N1CCN(Cc2cccc3ccccc23)CC1 | 0 | 0 | -5 | 67* | -3 | 4
CCN1CCN(CCOc2ccc3ccccc3c2Cl)CC1 | 0 | 0 | -2 | 58* | 11 | 19
COCCCNc1ccc([N+](=O)[O-])cc1C(=O)Nc1cccc(C)n1 | -1 | 0 | 0 | 52* | 8 | 10
COc1cc(C(=O)N2CCN(C3CCC(c4ccccc4)CC3)CC2)cc(OC)c1OC (stereo not given) | -2 | 0 | 0 | 51* | 13 | 17
CCC(C)NC(=O)CN(Cc1ccc(F)cc1)S(=O)(=O)c1ccc(Cl)cc1 (stereo not given) | 0 | 0 | 0 | 70* | -13 | -6
O=C(CSc1nc(-c2ccccc2)cn1-c1ccccc1)Nc1ccc(F)cc1 | -2 | 0 | 4 | 10 | / | /
COc1cccc(NC(=O)CN2C(=O)/C(=C\c3cccs3)SC2=S)c1 | -3 | 0 | 19 | 17 | / | /
O=C(CC1CCCC1)Nc1cccc(N2CCC(NCc3ccc4c(c3)OCO4)CC2)c1 | 2 | 0 | 3 | 4 | / | /
O=S(=O)(c1ccc(F)cc1)N1CCN(Cc2c(F)cccc2F)CC1 | 0 | 0 | 9 | 77* | 16 | -3
O=C1/C(=C\c2ccccc2)N=C(c2ccccc2)N1c1ccc(I)cc1 | 0 | 0 | 9 | 14 | / | /
Cn1c(=O)c2c(nc3n2CC(c2ccc(OC(F)F)cc2OC(F)F)=NN3)n(C)c1=O | 1 | 0 | -2 | -25 | / | /
COc1c(O)cc(O)cc1O | -2 | 0 | -14 | 72* | 60* | -1 | AlphaScreen DR=>6.5
CN1C(=O)C(O)(CC(=O)c2ccc3ccccc3c2)c2ccccc21 (stereo not given) | 0 | 0 | -2 | 5 | / | /
FC(F)(F)c1cc(-c2cnn3c(NC4CCCNC4)ccnc23)cc(C(F)(F)F)c1 (stereo not given) | 2 | 0 | 2 | -16 | / | /
CCOc1ccccc1CN1CCCC(C(=O)N2CCCCCC2)C1 (stereo not given) | -1 | 0 | 27 | 70* | 16 | 18
Cc1ccc(NC(=O)c2sc3nc4c(c(-c5ccco5)c3c2N)CCCC4)cc1 | 1 | 0 | -5 | 51* | -14 | -3
CC(=O)Nc1ccc(N2CCN(C(=O)c3ccccc3)CC2)cc1 | 2 | 0 | 9 | 53* | -12 | -3
O=C(O)CCc1ccc(-c2cnn3c(NCc4ccccn4)ccnc23)cc1 | -1 | -1 | 14 | 24 | / | /
CCCCn1nnnc1SCC(=O)Nc1cccc(C(C)=O)c1 | 0 | 0 | -4 | 68* | 3 | 5
O=C(CCCCC(=O)N/N=C/c1ccccc1[N+](=O)[O-])N/N=C/c1ccccc1[N+](=O)[O-] | -1 | 0 | -2 | -6 | / | /
Cc1ccccc1NC(=O)COc1ccccc1C=O | 0 | 0 | -13 | 2 | / | /
O=C(NCCN1CCOCC1)C1CCN(Cc2ccc(Cl)c(Cl)c2)CC1 | -1 | 1 | -2 | 69* | -5 | -1
CC(Oc1ccc2c(C(F)(F)F)cc(=O)oc2c1)C(=O)NN (stereo not given) | 4 | 0 | 1 | 58* | 44* | -4 | AlphaScreen DR=>6.6
Cc1ccn(S(=O)(=O)c2ccc(N3CCCC3=O)c([N+](=O)[O-])c2)n1 | 1 | 1 | -8 | 8 | / | /
O=[N+]([O-])c1ccccc1S(=O)(=O)N1CCN(Cc2cccnc2)CC1 | -1 | 0 | -13 | 74* | 15 | 19
O=S(=O)(NCc1ccsc1)c1ccc(F)c(Cl)c1 | -1 | 0 | 6 | 62* | -8 | 0
CC(C)(C)c1ccc(OCCn2cncn2)c(Cl)c1 | -1 | 0 | -10 | 58* | 32* | 18 | AlphaScreen DR=>6.5
Cc1cc(C(C)(C)C)ccc1OCCCN1CCN(C)CC1 | 1 | 0 | -4 | 63* | 16 | 3
Clc1ccc(-c2cn3c4ccccc4nc3n2CCNC2CCCCC2)cc1 | 1 | 1 | -4 | 3 | / | /
